Measurements taken from PubChem BioAssay (Tox21).
“And” between values parts separate entries of the source, which are not always exact repeats. Equal values may be shown once. Inconclusive results are not listed. The source made the active and inactive calls. Unless noted, the call rests on the fitted dose curve; in most records, active means well fitted curve in the direction sought with a large enough effect in the repeat runs; inconclusive means weak or mixed curves; inactive means no such curve, though single readings can be large; an effect the other way counts as inactive or inconclusive.

What was measured:
[1] = Human pregnane X receptor (PXR) small molecule agonists, qHTS cell viability counter screen (AID 1346977); further: nearly all actives have a fitted effect of over 50% in size; further: potency means the concentration at half of the fitted maximal effect
Summary of the method: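 HepG2 cells stably carrying the PXR-Luc reporter are cultured with 5% charcoal-stripped FBS and treated with compounds for 24hr. CellTiter-Fluor is added at 23hr and fluorescence is read after 1hr.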

[2] = Caspase-3/7 induction in HepG2 cells by small molecules, qHTS assay (AID 1346978); further: nearly all actives have a fitted effect of over 15% in size
Summary of the method: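 Wild-type HepG2 cells (2,000/well) were settled 5 h at 37 C, 5% CO2, then exposed to compounds in DMSO for 17 h. Caspase-3/7 activity was read by luminescence 30 min after adding Caspase-Glo 3/7 reagent at room temperature.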

[3] = Caspase-3/7 induction in CHO-K1 cells by small molecules, qHTS cell viability counter screen (AID 1346979); further: nearly all actives have a fitted effect of over 35% in size; further: potency means the concentration at half of the fitted maximal effect
Summary of the method: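 Seeding: 1,500 CHO-K1 cells/well. Rest: 5hr, 37C. Treatment: compounds in DMSO, 16hr. Read: CellTiter-Fluor, 1hr, fluorescence.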

[4] = Caspase-3/7 induction in CHO-K1 cells by small molecules, qHTS assay (AID 1346980); further: nearly all actives have a fitted effect of over 15% in size
Summary of the method: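 Wild-type cells were seeded at 1,500 per well and settled 5 hr at 37 C, 5% CO2, then exposed to DMSO-dissolved compounds for 17 hr. Caspase-Glo 3/7 reagent was added, and luminescence was read after 30min at room temperature.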

[5] = Caspase-3/7 induction in HepG2 cells by small molecules, qHTS cell viability counter screen (AID 1346981); further: nearly all actives have a fitted effect of over 30% in size; further: potency means the concentration at half of the fitted maximal effect
Summary of the method: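 Fluorescence read-out of live-cell protease activity (CellTiter-Fluor) after 1 hr with reagent. This was measured in the same wells as the caspase-3/7 luminescence, on HepG2 cells exposed to DMSO-dissolved compounds for 16 hr at 37 C.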

[6] = molecular target: Nuclear receptor subfamily 1 group I member 2 (Homo sapiens) (UniProt O75469); experiment: Human pregnane X receptor (PXR) small molecule agonists, qHTS assay (AID 1346982); further: nearly all actives have a fitted effect of over 35% in size
Chain of Nuclear receptor subfamily 1 group I member 2 (Homo sapiens) (O75469 whole entry, looked up): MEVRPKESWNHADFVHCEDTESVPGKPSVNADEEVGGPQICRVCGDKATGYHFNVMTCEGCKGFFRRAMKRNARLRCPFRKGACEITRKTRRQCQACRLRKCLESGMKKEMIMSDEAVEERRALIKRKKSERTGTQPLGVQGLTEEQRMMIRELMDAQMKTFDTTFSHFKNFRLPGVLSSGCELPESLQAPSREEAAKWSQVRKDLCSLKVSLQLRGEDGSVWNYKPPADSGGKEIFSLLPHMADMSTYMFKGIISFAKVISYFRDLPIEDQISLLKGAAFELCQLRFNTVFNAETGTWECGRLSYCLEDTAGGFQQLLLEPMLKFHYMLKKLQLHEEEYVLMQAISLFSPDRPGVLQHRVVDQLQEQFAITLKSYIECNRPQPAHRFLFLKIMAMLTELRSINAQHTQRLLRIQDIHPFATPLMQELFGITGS
Summary of the method: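 HepG2 PXR-Luc reporter line, 5% charcoal-stripped FBS; 5 hr pre-incubation, compound (DMSO) 24 hr at 37 C/5% CO2; ONE-Glo 30 min RT; luminescence read-out.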

[7] = molecular target: Acetylcholinesterase (Homo sapiens) (UniProt P22303); experiment: Acetylcholinesterase (AChE) small molecule antagonists: colormetric cell-based qHTS assay (AID 1347395; calls by dose curve; further: nearly all actives have a fitted effect of over 30% in size; further: potency means the concentration at half of the fitted maximal effect)
Chain of Acetylcholinesterase (Homo sapiens) (P22303 whole entry, looked up): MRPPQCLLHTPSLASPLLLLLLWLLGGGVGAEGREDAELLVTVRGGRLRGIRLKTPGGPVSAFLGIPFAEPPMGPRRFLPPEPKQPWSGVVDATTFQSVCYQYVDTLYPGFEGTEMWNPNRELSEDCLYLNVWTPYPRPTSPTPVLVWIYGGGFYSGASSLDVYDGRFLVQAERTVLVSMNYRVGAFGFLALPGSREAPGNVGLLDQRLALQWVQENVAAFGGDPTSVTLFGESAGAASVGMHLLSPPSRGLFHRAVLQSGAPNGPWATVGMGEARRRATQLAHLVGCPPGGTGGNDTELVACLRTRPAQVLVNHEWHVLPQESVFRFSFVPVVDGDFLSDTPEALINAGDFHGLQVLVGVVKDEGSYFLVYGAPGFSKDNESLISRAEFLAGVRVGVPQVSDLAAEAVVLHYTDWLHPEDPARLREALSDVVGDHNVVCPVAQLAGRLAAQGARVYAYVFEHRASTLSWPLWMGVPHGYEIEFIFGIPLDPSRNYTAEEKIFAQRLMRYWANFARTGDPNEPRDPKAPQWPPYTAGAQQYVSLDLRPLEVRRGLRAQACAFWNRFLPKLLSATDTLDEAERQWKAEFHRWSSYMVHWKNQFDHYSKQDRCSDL
Summary of the method: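 Quantitative HTS in attached SH-SY5Y cells: 30 min compound exposure, then 90 min with acetylthiocholine and DTNB at 37 C; colour from thiocholine reports AChE activity.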

[8] = molecular target: Acetylcholinesterase (Homo sapiens) (UniProt P22303); experiment: Acetylcholinesterase (AChE) small molecule antagonists: enzyme-based qHTS assay (AID 1347397; calls by dose curve; further: nearly all actives have a fitted effect of over 55% in size; further: potency means the concentration at half of the fitted maximal effect); settings: Potency: AChE enzyme activity inhibition; outcome: AChE enzyme activity inhibition
Summary of the method: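 Compound or DMSO vehicle was pin-transferred onto recombinant human AChE (50 mU/mL as dispensed) and left 30 min at room temperature. Acetylthiocholine with DTNB then started the reaction, read colorimetrically 10 min later.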

[9] = molecular target: Acetylcholinesterase (Homo sapiens) (UniProt P22303); experiment: Acetylcholinesterase (AChE) small molecule antagonists: fluorescence cell-based qHTS assay (AID 1347398; calls by dose curve; further: nearly all actives have a fitted effect of over 50% in size; further: potency means the concentration at half of the fitted maximal effect); settings: Potency: AChE activity; outcome: AChE activity
Summary of the method: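 Using neuroblastoma SH-SY5Y cells as the enzyme source, test chemicals are preincubated 30 min at 37 C; AChE-driven acetylthiocholine cleavage is then quantified by thiocholine-dependent Thiolite Green fluorescence after 40 min at room temperature.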

[10] = molecular target: Acetylcholinesterase (Homo sapiens) (UniProt P22303); experiment: Acetylcholinesterase (AChE) small molecule antagonists: enzyme-based qHTS assay with human liver microsomes (AID 1347399; calls by dose curve; further: nearly all actives have a fitted effect of over 60% in size; further: potency means the concentration at half of the fitted maximal effect); settings: Potency: qHTS inhibition; outcome: qHTS inhibition
Summary of the method: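 Recombinant human AChE (50 mU/mL in the enzyme mix) and human liver microsomes (0.25 mg/mL final) were preincubated with compound and NADPH (0.25 mg/mL final) for 30 min at 37 C. Acetylthiocholine/DTNB was then added; thiocholine was read colorimetrically after 10 min at room temperature.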

[11] = molecular target: Cytochrome P450 2D6 (Homo sapiens) (UniProt P10635); experiment: Cytochrome P450 Family 2 Subfamily D Member 6 (CYP2D6) small molecule antagonists: luciferase reporter qHTS assay (AID 1671196); further: nearly all actives have a fitted effect of over 50% in size; further: potency means the concentration at half of the fitted maximal effect
Chain of Cytochrome P450 2D6 (Homo sapiens) (P10635 whole entry, looked up): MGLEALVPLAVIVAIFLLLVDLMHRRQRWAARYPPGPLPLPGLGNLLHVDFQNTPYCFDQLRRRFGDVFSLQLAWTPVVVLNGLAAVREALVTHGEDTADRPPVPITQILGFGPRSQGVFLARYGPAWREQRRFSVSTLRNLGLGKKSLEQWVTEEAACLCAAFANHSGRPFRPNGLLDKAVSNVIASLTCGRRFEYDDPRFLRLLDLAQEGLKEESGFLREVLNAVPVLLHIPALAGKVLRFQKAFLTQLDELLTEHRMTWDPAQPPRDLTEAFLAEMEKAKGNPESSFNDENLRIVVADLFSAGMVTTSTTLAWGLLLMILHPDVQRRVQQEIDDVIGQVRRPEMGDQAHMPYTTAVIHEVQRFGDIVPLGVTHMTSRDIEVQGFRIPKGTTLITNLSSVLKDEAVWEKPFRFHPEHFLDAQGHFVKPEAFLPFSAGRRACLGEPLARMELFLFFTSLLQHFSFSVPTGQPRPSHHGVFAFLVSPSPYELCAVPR
Summary of the method: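 Luminogenic proluciferin substrate, CYP2D6 enzyme; 10 min RT preincubation with compound, NADPH regeneration system added, 1 h RT. Stop/detection reagent, 20 min RT, luminescence read (RLU). Signal proportional to CYP activity.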

[12] = molecular target: Cytochrome P450 2C19 (Homo sapiens) (UniProt P33261); experiment: Cytochrome P450 Family 2 Subfamily C Member 19 (CYP2C19) small molecule antagonists: luciferase reporter qHTS assay (AID 1671197); further: nearly all actives have a fitted effect of over 65% in size; further: potency means the concentration at half of the fitted maximal effect
Chain of Cytochrome P450 2C19 (Homo sapiens) (P33261 whole entry, looked up): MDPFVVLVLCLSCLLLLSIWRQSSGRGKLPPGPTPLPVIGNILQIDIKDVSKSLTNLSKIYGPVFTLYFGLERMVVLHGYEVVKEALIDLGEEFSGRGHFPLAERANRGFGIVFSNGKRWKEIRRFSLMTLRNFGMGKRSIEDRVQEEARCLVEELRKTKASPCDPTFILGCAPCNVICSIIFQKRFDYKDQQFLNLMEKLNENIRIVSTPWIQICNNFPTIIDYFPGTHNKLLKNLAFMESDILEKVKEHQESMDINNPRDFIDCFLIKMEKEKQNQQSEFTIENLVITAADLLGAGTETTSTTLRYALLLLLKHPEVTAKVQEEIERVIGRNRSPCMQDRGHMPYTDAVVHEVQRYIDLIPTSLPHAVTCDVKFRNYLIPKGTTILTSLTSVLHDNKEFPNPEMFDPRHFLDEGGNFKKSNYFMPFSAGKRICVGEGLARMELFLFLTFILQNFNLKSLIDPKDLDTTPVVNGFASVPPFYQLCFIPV
Summary of the method: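 CYP2C19 P450-Glo, 1536-well qHTS. Cpd + enzyme/proluciferin substrate 10 min RT; + NADPH regen, 37C 1 h; stop with luciferin detection reagent, 20 min RT, luminescence (RLU). Pos ctrl ketoconazole.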

[13] = molecular target: Cytochrome P450 1A2 (Homo sapiens) (UniProt P05177); experiment: Cytochrome P450 Family 1 Subfamily A Member 2 (CYP1A2) small molecule antagonists: luciferase reporter qHTS assay (AID 1671199); further: nearly all actives have a fitted effect of over 50% in size; further: potency means the concentration at half of the fitted maximal effect
Chain of Cytochrome P450 1A2 (Homo sapiens) (P05177 whole entry, looked up): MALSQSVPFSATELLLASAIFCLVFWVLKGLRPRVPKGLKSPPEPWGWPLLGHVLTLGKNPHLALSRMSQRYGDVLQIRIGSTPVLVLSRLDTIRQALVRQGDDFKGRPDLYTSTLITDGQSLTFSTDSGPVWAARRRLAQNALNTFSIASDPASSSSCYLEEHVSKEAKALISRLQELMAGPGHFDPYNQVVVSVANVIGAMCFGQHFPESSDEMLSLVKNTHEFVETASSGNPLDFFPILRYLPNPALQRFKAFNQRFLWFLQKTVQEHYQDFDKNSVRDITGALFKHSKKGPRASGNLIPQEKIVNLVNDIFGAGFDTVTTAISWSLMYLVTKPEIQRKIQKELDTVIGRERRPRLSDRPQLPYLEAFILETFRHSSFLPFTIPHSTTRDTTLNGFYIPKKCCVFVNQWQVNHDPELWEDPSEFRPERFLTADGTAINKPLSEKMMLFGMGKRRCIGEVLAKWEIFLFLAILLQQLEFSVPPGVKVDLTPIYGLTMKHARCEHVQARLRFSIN
Summary of the method: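 Luminescence readout (relative luminescence units) after luciferin detection reagent, 20 min RT. Preceded by 1 h room-temperature CYP1A2 reaction with NADPH regeneration solution following 10 min compound preincubation with enzyme and proluciferin substrate. Furafylline positive control.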

[14] = molecular target: Voltage-gated inwardly rectifying potassium channel KCNH2 (Homo sapiens) (UniProt Q12809); experiment: Human Ether-a-go-go-Related Gene (hERG) channel small molecule antagonists: fluorescence cell-based qHTS assay (AID 1671200)
Chain of Voltage-gated inwardly rectifying potassium channel KCNH2 (Homo sapiens) (Q12809 whole entry, looked up): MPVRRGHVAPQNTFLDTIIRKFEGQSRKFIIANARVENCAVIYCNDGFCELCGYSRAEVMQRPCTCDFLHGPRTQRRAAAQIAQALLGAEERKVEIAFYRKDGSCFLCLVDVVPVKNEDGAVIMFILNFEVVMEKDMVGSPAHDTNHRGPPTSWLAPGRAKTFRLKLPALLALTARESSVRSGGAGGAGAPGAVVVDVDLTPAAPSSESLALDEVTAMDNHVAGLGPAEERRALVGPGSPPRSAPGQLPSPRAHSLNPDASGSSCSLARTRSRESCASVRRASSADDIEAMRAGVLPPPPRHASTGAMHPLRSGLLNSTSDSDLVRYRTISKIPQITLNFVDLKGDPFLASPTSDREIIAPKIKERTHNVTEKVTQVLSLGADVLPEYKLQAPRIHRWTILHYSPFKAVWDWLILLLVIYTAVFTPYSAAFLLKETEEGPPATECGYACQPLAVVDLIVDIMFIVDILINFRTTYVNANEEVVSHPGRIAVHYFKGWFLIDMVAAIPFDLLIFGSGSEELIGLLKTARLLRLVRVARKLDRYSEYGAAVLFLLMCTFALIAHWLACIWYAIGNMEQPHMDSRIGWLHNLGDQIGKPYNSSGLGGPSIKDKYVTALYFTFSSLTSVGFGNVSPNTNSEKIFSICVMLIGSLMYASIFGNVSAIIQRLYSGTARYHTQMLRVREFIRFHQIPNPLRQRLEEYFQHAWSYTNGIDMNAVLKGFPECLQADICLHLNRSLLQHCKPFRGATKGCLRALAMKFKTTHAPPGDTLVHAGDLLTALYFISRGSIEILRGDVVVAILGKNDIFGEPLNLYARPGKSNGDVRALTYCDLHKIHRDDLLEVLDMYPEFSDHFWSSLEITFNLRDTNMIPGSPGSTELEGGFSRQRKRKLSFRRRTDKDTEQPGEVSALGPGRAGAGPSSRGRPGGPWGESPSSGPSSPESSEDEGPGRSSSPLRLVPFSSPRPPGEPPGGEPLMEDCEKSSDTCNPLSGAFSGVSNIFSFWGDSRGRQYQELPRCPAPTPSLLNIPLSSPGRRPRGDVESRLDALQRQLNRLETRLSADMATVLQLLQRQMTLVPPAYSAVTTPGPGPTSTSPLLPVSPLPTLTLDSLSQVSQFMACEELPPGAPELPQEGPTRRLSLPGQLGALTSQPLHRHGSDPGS
Summary of the method: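 First, 1000 cells per well are seeded and cultured overnight at 37 C. Next, FluxOR II dye is loaded for 1 h at room temperature, protected from light. After 10 more minutes, stimulus is added and fluorescence is read.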

[15] = molecular target: Cytochrome P450 2C9 (Homo sapiens) (UniProt P11712); experiment: Cytochrome P450 Family 2 Subfamily C Member 9 (CYP2C9) small molecule antagonists: luciferase reporter qHTS assay (AID 1671198); further: nearly all actives have a fitted effect of over 50% in size; further: potency means the concentration at half of the fitted maximal effect
Chain of Cytochrome P450 2C9 (Homo sapiens) (P11712 whole entry, looked up): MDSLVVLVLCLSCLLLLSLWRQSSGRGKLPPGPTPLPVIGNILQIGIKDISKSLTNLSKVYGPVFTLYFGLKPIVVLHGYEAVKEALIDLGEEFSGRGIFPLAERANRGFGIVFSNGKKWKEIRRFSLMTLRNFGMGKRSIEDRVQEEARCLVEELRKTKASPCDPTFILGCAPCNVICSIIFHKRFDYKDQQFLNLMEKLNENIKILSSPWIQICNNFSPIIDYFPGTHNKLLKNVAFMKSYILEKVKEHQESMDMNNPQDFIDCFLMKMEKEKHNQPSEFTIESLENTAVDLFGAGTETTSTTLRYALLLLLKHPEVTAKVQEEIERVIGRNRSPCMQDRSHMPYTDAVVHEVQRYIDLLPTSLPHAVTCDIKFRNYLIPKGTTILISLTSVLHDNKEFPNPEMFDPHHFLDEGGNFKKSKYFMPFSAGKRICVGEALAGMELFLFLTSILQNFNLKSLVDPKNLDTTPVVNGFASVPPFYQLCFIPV
Summary of the method: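 CYP2C9 activity was measured with a P450-Glo proluciferin substrate. Enzyme–substrate mix was held with compound for 10 min at room temperature, then NADPH regeneration solution was added for 1 h at 37C. Luciferin product was read as luminescence.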

[16] = molecular target: Cytochrome P450 3A4 (Homo sapiens) (UniProt P08684); experiment: Cytochrome P450 Family 3 Subfamily A Member 4 (CYP3A4) small molecule antagonists: luciferase reporter qHTS assay (AID 1671201); further: nearly all actives have a fitted effect of over 50% in size; further: potency means the concentration at half of the fitted maximal effect
Chain of Cytochrome P450 3A4 (Homo sapiens) (P08684 whole entry, looked up): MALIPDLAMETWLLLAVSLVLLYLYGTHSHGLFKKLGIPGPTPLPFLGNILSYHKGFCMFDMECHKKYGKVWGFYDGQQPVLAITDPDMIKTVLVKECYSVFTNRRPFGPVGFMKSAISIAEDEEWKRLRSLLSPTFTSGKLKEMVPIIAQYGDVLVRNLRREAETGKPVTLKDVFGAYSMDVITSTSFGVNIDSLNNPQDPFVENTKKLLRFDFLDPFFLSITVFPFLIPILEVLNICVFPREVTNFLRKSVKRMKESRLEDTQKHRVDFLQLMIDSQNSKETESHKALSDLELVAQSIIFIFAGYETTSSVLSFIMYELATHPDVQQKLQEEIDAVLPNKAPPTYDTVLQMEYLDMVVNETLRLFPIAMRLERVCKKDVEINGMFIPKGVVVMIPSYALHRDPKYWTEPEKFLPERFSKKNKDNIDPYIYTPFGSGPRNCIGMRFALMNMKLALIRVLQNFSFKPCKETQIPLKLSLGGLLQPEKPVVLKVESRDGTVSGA
Summary of the method: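 Enzyme and proluciferin substrate are mixed with test chemicals for 10 min, then NADPH regeneration system drives turnover for 1 h at room temperature. A detection reagent halts the reaction; luminescence after 20 min gives relative activity.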

Measured: Potency

Cc1nc(N(C)C)nc(OC(=O)N(C)C)c1C
active: [7] 11.2 µM | [8] 10 µM | [9] 11.2 µM | [10] 63.3 µM | [12] 79.6 µM | [13] 22.4 µM
not listed: [15] | [16]
inactive: all other assays above

CC(Cl)C(=O)O (stereo not drawn)
not listed: [11]
inactive: all other assays above

CCOc1cccc(C2(N3CCN(c4ccccc4)CC3)CCC(C)CC2)c1 (stereo not drawn)
active: [13] 20 µM
not listed: [14] | [15] | [16]
inactive: all other assays above

CCC(C)(C)O
not listed: [13]
inactive: all other assays above

CC(C)OC(=O)Cc1ccccc1
active: [13] 35.9 µM
not listed: [11] | [12] | [14]
inactive: all other assays above

C=CCc1ccc(OC(=O)Cc2ccccc2)c(OC)c1
active: [11] 35.6 µM | [12] 22.4 µM | [15] 12.6 µM | [13] 35.6 µM | [16] 11.2 µM
not listed: [14]
inactive: all other assays above

CCSCc1ccccc1OC(=O)NC
active: [7] 10 µM | [8] 20 µM | [9] 22.4 µM | [13] 63.3 µM
not listed: [15]
inactive: all other assays above

Cc1nnc(-c2ccccc2)c(=O)n1N
active: [13] 35.6 µM
not listed: [15]
inactive: all other assays above

CC(C)(c1ccccc1)c1cc(-n2nc3ccccc3n2)c(O)c(C(C)(C)c2ccccc2)c1
not listed: [13]
inactive: all other assays above

C=CCSSCC=C
active: [12] 7.96 µM | [13] 31.7 µM
not listed: [10] | [15]
inactive: all other assays above

C=CCOCC1CO1 (stereo not drawn)
active: [16] 30.9 µM
not listed: [10] | [13]
inactive: all other assays above

CCCCNC(=O)OCC#CI
inactive: [2] | [4] | [6] | [7] | [8] | [9] | [14]
active: [1] 35.5 µM and 27.3 µM | [3] 30.5 µM and 27.3 µM | [5] 48.3 µM and 61.1 µM | [11] 31.6 µM and 35.6 µM | [12] 2.81 µM and 2.52 µM | [15] 5 µM and 5.03 µM | [13] 3.54 µM and 5.64 µM | [16] 3.54 µM and 5.64 µM

CCc1cnc(C2=NC(C)(C(C)C)C(=O)N2)c(C(=O)O)c1 (stereo not drawn)
inactive: all assays above

CC(C)(C)c1ccc(CCOc2ncnc3ccccc23)cc1
active: [11] 71 µM
not listed: [14]
inactive: all other assays above

CCC(=O)O[C@@H]1C=C2CCC3C(CCC4(C)C3CC[C@@H]4OC(=O)CC)C2CC1 (stereo partly drawn)
active: [15] 15.5 µM
not listed: [12] | [13]
inactive: all other assays above

CCCC[N+](CCCC)(CCCC)CCCC
active: [7] 44.7 µM | [11] 0.0089 µM
not listed: [14]
inactive: all other assays above
